# In article PMC11006913:
# Residue numbers refer to the chain shown, from its start.
# Columns and labels:
# Assay in all cases: PBM; 200 nM protein, PBS
# Settings in all cases: dsDNA, one strand shown
# SHOX [1] = molecular target: SHOX (Homo sapiens, UniProt O15266 103-189)
# CRX [2] = molecular target: CRX (Homo sapiens, UniProt O43186 26-111)
# CRX [3] = molecular target: CRX (Homo sapiens, UniProt O43186 26-111, E42D)
# SHOX [4] = molecular target: SHOX (Homo sapiens, UniProt O15266 103-189, R173C)
# Chain of SHOX (Homo sapiens, UniProt O15266 103-189, R173C) (O15266 103-189 R173C): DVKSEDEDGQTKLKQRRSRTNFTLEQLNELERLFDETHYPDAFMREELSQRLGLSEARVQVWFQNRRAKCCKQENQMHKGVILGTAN
# CRX [5] = molecular target: CRX (Homo sapiens, UniProt O43186 26-111, R41L)
# Chain of CRX (Homo sapiens, UniProt O43186 26-111, R41L) (O43186 26-111 R41L): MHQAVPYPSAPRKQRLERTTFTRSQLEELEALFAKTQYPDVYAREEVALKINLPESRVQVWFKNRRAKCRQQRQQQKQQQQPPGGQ
# MSX2 [6] = molecular target: MSX2 (Homo sapiens, UniProt P35548 130-214, R199I)
# Chain of MSX2 (Homo sapiens, UniProt P35548 130-214, R199I) (P35548 130-214 R199I): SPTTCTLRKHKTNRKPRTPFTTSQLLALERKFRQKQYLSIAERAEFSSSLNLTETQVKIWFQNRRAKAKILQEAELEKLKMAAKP
# MSX2 [7] = molecular target: MSX2 (Homo sapiens, UniProt P35548 130-214)
# Chain of MSX2 (Homo sapiens, UniProt P35548 130-214) (P35548 130-214): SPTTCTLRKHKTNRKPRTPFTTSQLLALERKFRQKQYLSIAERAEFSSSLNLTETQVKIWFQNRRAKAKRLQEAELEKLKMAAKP
# MSX2 [8] = molecular target: MSX2 (Homo sapiens, UniProt P35548 130-214, F161Y)
# Chain of MSX2 (Homo sapiens, UniProt P35548 130-214, F161Y) (P35548 130-214 F161Y): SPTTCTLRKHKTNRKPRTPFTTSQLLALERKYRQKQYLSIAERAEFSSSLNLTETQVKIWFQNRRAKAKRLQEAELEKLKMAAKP
# PITX2 = PITX2 (Homo sapiens, UniProt Q99697 72-157)
# HOXA4 [9] = molecular target: HOXA4 (Homo sapiens, UniProt Q00056 201-287, W262R)
# Chain of HOXA4 (Homo sapiens, UniProt Q00056 201-287, W262R) (Q00056 201-287 W262R): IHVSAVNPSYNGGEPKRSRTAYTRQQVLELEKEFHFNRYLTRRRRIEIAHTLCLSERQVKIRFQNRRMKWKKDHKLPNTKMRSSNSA
# HOXB6 [10] = molecular target: HOXB6 (Homo sapiens, UniProt P17509 132-218, K202E)
# Chain of HOXB6 (Homo sapiens, UniProt P17509 132-218, K202E) (P17509 132-218 K202E): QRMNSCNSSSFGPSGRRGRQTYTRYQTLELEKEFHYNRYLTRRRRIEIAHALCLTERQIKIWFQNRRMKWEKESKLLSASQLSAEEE
# HOXA4 [11] = molecular target: HOXA4 (Homo sapiens, UniProt Q00056 201-287, R217L)
# Chain of HOXA4 (Homo sapiens, UniProt Q00056 201-287, R217L) (Q00056 201-287 R217L): as the sequence (Q00056 201-287 W262R) above, with R17L, R62W counted along it
# HOXA4 [12] = molecular target: HOXA4 (Homo sapiens, UniProt Q00056 201-287)
# Chain of HOXA4 (Homo sapiens, UniProt Q00056 201-287) (Q00056 201-287): as the sequence (Q00056 201-287 W262R) above, with R62W counted along it
# HOXA4 [13] = molecular target: HOXA4 (Homo sapiens, UniProt Q00056 201-287, W262F)
# Chain of HOXA4 (Homo sapiens, UniProt Q00056 201-287, W262F) (Q00056 201-287 W262F): as the sequence (Q00056 201-287 W262R) above, with R62F counted along it
# HOXB6 [14] = molecular target: HOXB6 (Homo sapiens, UniProt P17509 132-218)
# Chain of HOXB6 (Homo sapiens, UniProt P17509 132-218) (P17509 132-218): as the sequence (P17509 132-218 K202E) above, with E71K counted along it
# VENTX [15] = molecular target: T1, VENTX (Homo sapiens, UniProt O95231 78-163, R121Q)
# T1 sequence: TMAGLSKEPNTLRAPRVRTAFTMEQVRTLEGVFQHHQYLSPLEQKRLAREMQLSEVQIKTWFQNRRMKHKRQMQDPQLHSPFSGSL
# VENTX [16] = molecular target: T2, VENTX (Homo sapiens, UniProt O95231 78-163)
# T2 sequence: T1 sequence with Q44R
# PAX4 [17] = molecular target: T3, PAX4 (Homo sapiens, UniProt O43316 9-242, R200K)
# T3 sequence: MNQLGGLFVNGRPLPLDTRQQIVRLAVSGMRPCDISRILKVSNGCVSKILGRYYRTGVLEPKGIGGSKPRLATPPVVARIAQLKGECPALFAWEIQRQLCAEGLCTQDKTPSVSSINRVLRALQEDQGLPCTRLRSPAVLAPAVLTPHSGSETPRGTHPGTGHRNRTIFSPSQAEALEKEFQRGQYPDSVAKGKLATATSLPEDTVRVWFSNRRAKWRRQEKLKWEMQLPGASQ
# VENTX [18] = molecular target: T4, VENTX (Homo sapiens, UniProt O95231 78-163, Y115F)
# T4 sequence: T1 sequence with Y38F, Q44R
# PAX4 [19] = molecular target: T5, PAX4 (Homo sapiens, UniProt O43316 9-242)
# T5 sequence: T3 sequence with K192R
# PAX4 [20] = molecular target: T6, PAX4 (Homo sapiens, UniProt O43316 9-242, R200Q)
# T6 sequence: T3 sequence with K192Q
# PAX4 [21] = molecular target: T7, PAX4 (Homo sapiens, UniProt O43316 9-242, F177V)
# T7 sequence: T3 sequence with F169V, K192R
# PAX4 [22] = molecular target: T8, PAX4 (Homo sapiens, UniProt O43316 9-242, F177Y)
# T8 sequence: T3 sequence with F169Y, K192R
# PAX4 [23] = molecular target: T9, PAX4 (Homo sapiens, UniProt O43316 9-242, R227W)
# T9 sequence: T3 sequence with K192R, R219W
# Chain of CRX (Homo sapiens, UniProt O43186 26-111) (O43186 26-111): as the sequence (O43186 26-111 R41L) above, with L16R counted along it
# Chain of SHOX (Homo sapiens, UniProt O15266 103-189) (O15266 103-189): as the sequence (O15266 103-189 R173C) above, with C71R counted along it
# Chain of CRX (Homo sapiens, UniProt O43186 26-111, E42D) (O43186 26-111 E42D): as the sequence (O43186 26-111 R41L) above, with L16R, E17D counted along it
sequence,measurement,setting,value
CAGTCGCG,binding signal,SHOX [1],"7 upbm affinity estimate (log intensity, higher = more binding, comparable within an allelic series)"
same,binding signal,CRX [2],"8.23 upbm affinity estimate (log intensity, higher = more binding, comparable within an allelic series)"
same,binding signal,CRX [3],"8.35 upbm affinity estimate (log intensity, higher = more binding, comparable within an allelic series)"
same,binding signal,SHOX [4],"7.2 upbm affinity estimate (log intensity, higher = more binding, comparable within an allelic series)"
same,binding signal,CRX [5],"8.3 upbm affinity estimate (log intensity, higher = more binding, comparable within an allelic series)"
CCTGCCTC,binding signal,SHOX [1],"7.13 upbm affinity estimate (log intensity, higher = more binding, comparable within an allelic series)"
same,binding signal,CRX [2],"8.19 upbm affinity estimate (log intensity, higher = more binding, comparable within an allelic series)"
same,binding signal,CRX [3],"8.2 upbm affinity estimate (log intensity, higher = more binding, comparable within an allelic series)"
same,binding signal,MSX2 [6],"9.6 upbm affinity estimate (log intensity, higher = more binding, comparable within an allelic series)"
same,binding signal,SHOX [4],"7.13 upbm affinity estimate (log intensity, higher = more binding, comparable within an allelic series)"
same,binding signal,MSX2 [7],"9.51 upbm affinity estimate (log intensity, higher = more binding, comparable within an allelic series)"
same,binding signal,MSX2 [8],"9.51 upbm affinity estimate (log intensity, higher = more binding, comparable within an allelic series)"
same,binding signal,CRX [5],"8.18 upbm affinity estimate (log intensity, higher = more binding, comparable within an allelic series)"
GCTGATGA,binding signal,SHOX [1],"8.21 upbm affinity estimate (log intensity, higher = more binding, comparable within an allelic series)"
CGGATTAG,binding signal,SHOX [1],"8.9 upbm affinity estimate (log intensity, higher = more binding, comparable within an allelic series)"
same,binding signal,CRX [2],"13.6 upbm affinity estimate (log intensity, higher = more binding, comparable within an allelic series)"
same,binding signal,CRX [3],"13.7 upbm affinity estimate (log intensity, higher = more binding, comparable within an allelic series)"
same,binding signal,PITX2,"13.2 upbm affinity estimate (log intensity, higher = more binding, comparable within an allelic series)"
same,binding signal,CRX [5],"13.4 upbm affinity estimate (log intensity, higher = more binding, comparable within an allelic series)"
AATATCGA,binding signal,SHOX [1],"8.49 upbm affinity estimate (log intensity, higher = more binding, comparable within an allelic series)"
AGATATTG,binding signal,SHOX [1],"8.52 upbm affinity estimate (log intensity, higher = more binding, comparable within an allelic series)"
GATTAATC,binding signal,SHOX [1],"10.2 upbm affinity estimate (log intensity, higher = more binding, comparable within an allelic series)"
same,binding signal,CRX [2],"13.2 upbm affinity estimate (log intensity, higher = more binding, comparable within an allelic series)"
same,binding signal,CRX [3],"13 upbm affinity estimate (log intensity, higher = more binding, comparable within an allelic series)"
same,binding signal,PITX2,"12.9 upbm affinity estimate (log intensity, higher = more binding, comparable within an allelic series)"
same,binding signal,CRX [5],"12.9 upbm affinity estimate (log intensity, higher = more binding, comparable within an allelic series)"
CAGGGAGG,binding signal,SHOX [1],"6.88 upbm affinity estimate (log intensity, higher = more binding, comparable within an allelic series)"
same,binding signal,HOXA4 [9],"9.65 upbm affinity estimate (log intensity, higher = more binding, comparable within an allelic series)"
same,binding signal,HOXB6 [10],"8.81 upbm affinity estimate (log intensity, higher = more binding, comparable within an allelic series)"
same,binding signal,HOXA4 [11],"9.79 upbm affinity estimate (log intensity, higher = more binding, comparable within an allelic series)"
same,binding signal,SHOX [4],"7 upbm affinity estimate (log intensity, higher = more binding, comparable within an allelic series)"
same,binding signal,HOXA4 [12],"9.91 upbm affinity estimate (log intensity, higher = more binding, comparable within an allelic series)"
same,binding signal,HOXA4 [13],"9.86 upbm affinity estimate (log intensity, higher = more binding, comparable within an allelic series)"
same,binding signal,HOXB6 [14],"8.85 upbm affinity estimate (log intensity, higher = more binding, comparable within an allelic series)"
GGGCAGAC,binding signal,SHOX [1],"7.12 upbm affinity estimate (log intensity, higher = more binding, comparable within an allelic series)"
same,binding signal,VENTX [15],"7.99 upbm affinity estimate (log intensity, higher = more binding, comparable within an allelic series)"
same,binding signal,VENTX [16],"8.2 upbm affinity estimate (log intensity, higher = more binding, comparable within an allelic series)"
same,binding signal,PAX4 [17],"9.48 upbm affinity estimate (log intensity, higher = more binding, comparable within an allelic series)"
same,binding signal,VENTX [18],"8.13 upbm affinity estimate (log intensity, higher = more binding, comparable within an allelic series)"
same,binding signal,PAX4 [19],"9.45 upbm affinity estimate (log intensity, higher = more binding, comparable within an allelic series)"
same,binding signal,PAX4 [20],"9.48 upbm affinity estimate (log intensity, higher = more binding, comparable within an allelic series)"
same,binding signal,SHOX [4],"7.25 upbm affinity estimate (log intensity, higher = more binding, comparable within an allelic series)"
same,binding signal,PAX4 [21],"9.22 upbm affinity estimate (log intensity, higher = more binding, comparable within an allelic series)"
same,binding signal,PAX4 [22],"9.21 upbm affinity estimate (log intensity, higher = more binding, comparable within an allelic series)"
same,binding signal,PAX4 [23],"9.33 upbm affinity estimate (log intensity, higher = more binding, comparable within an allelic series)"
